From PubChem BioAssay AID950 (NMMLSC, 2007)
Screen size: about 190,000 compounds; about 120 (0.063%) were called active. No stated cut-off is given here; in the data, active means inhibition above about 40%; inconclusive means no clear call, values can overlap the other calls; inactive means below that. Shown is part of a subset that was picked to be rich in actives.

Target: Apoptosis regulator Bcl-2 (Homo sapiens) (UniProt P10415)
Assay: inhibitors of Bim-Bcl-2 binding, primary screen, biochemical, multiplexed, human Bcl-2 family (AID 950);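 further: 0% = no compound wells with probe peptide and 100% = reference peptide inhibitor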
Settings: Bead-based flow cytometry, Bim peptide-Bcl-2 binding; at 10 µM; hits give high values

Chain of Apoptosis regulator Bcl-2 (Homo sapiens) (P10415 whole entry, looked up): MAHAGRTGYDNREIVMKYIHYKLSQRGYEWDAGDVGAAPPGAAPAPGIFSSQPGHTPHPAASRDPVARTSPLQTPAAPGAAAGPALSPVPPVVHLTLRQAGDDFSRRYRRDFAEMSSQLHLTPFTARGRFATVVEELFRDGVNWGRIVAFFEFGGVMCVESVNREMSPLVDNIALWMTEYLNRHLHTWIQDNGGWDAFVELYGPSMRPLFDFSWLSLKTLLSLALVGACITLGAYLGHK

inhibition, inactive:
O=C(CC(=O)N/N=C\c1cccc(Cl)c1Cl)NCc1ccccc1 -2%
CCOc1ccc(NC(=O)c2ccc(CSc3nnnn3C)cc2)cc1 -9%
O=C(Cc1ccc([N+](=O)[O-])cc1)N/N=C/c1ccco1 -4%
CCOc1ccc(-c2ccc(SCC(=O)N3CCOCC3)nn2)cc1 -3%
C=C1C2C[C@H](O)C(C)(C)[C@@]2(O)[C@H](O)C[C@]23C[C@@](C)(O)[C@H](CC[C@H]12)[C@H]3O (some centres not stated) 0%
Fc1cccc(Cc2noc(CN3CCN(c4cnccn4)CC3)n2)c1 0%
COc1ccc2cc(-c3[nH]ncc3CNCCn3nc(C)cc3C)ccc2c1 -2%
O=C(c1cccc(S(=O)(=O)N2CCCC2)c1)N(Cc1ccco1)C1CCS(=O)(=O)C1 (configuration not stated) -3%
COc1ccc(N2CCN(C(=S)Nc3ccc(S(N)(=O)=O)cc3)CC2)cc1 -3%
COc1ccc(N2CCN(C(=O)C3CCN(S(=O)(=O)c4ccc(C)cc4)CC3)CC2)cc1 2%
CC(=O)Nc1ccc(S(=O)(=O)NC2(C(F)(F)F)C(=O)Nc3c2c(=O)[nH]c(=O)n3Cc2ccccc2)cc1 (configuration not stated) -4%
CCOc1ccc(NC(=O)COc2ccc(C(=O)NC3CCCc4ccccc43)cc2OC)cc1 (configuration not stated) -6%
CC(C)=CCN1CCN(Cc2ccc(Oc3ncccn3)cc2)CC1CCO (configuration not stated) 1%
CCOCCCn1c(NN)nc2ccccc2c1=O -5%
CC12CN(NC(=O)c3ccc(Cl)cc3)C3(C#N)CC1CCC23C (configuration not stated) 0%
Cn1c(=N)n(CC(O)c2cccs2)c2ccccc21 (configuration not stated) -1%
Cc1cccc(-n2c(SCC(N)=O)nc3c(c2=O)C2(CCCCC2)Cc2ccccc2-3)c1 1%
CC(NC(=S)Nc1ccccc1)C1COc2ccccc2O1 (configuration not stated) -6%
COc1ccc(CN2CN(C3CCCC3)CSC2=S)cc1 -4%
Cc1cccc(NC(=O)CN2C(=O)c3ccccc3C2=O)c1C 0%
CC(=O)c1ccc(NC(=O)C(C)N(C)CC(=O)Nc2ccccc2Cl)cc1 (configuration not stated) 1%
CCC(=O)Nc1ccc(Nc2nc(Cl)nc(Nc3ccc(NC(=O)CC)cc3)n2)cc1 0%
Cc1ccc(NC(=O)CCC(=O)N/N=C/c2ccco2)c(C)c1 -6%
CCOc1cc(/C=C2/C(=N)N3OC(C)=CC3=NC2=O)ccc1OC 2%
CCOC(=O)c1sc(NC(=O)CSc2nc(O)c(Cc3ccccc3)c(=O)[nH]2)nc1C 0%
CCOC(=O)C1CCN(C(=O)C2(NC(=O)Nc3cccc(F)c3)CCCCC2)CC1 -2%
COc1c(C)cc(C(=O)C2CCCN(S(=O)(=O)c3c(C)noc3C)C2)cc1C (configuration not stated) 0%
